According to PubChem BioAssay (NCATS):
Active and inactive are the calls of the source.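 How the source made its calls: active means compounds whose dose series gives a full or clear partial fitted curve of increased nuclear translocation; inconclusive means weak partial curve or effect only at the top dose; inactive means no dose-dependent translocation response.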

Target: Glucocorticoid receptor (Homo sapiens) (UniProt P04150)
Test: GR-GFP Redistribution (AID 450)
Details: U2OS GR-GFP nuclear translocation, laser cytometry, 2 h
Excerpt: NIH Molecular Libraries Screening Centers Network [MLSCN]
NIH Chemical Genomics Center [NCGC]
The glucocorticoid receptor (GR) Redistribution assay (BioImage) enables the visualization of GR cytoplasmic to nuclear translocation by the use of a GR-GFP fusion. GR is normally cytosolic, however ligands such as dexamethasone, cause nuclear translocation where the protein binds to response elements and interacts with various co-factors to modulate transcription. Because both functional agonists and antagonists can induce nuclear translocation, this assay can detect ligands regardless of their effects on gene expression. GR-GFP expressing U20S cells were used here. Dexamethasone was the positive control for translocation and data normalization. Detection of nuclear translocation was performed in 1536-well plates using the Acumen laser scanning plate cytometer (TTP LabTech). Validation of this assay and a detailed protocol have been described.
NCGC Assay Protocol Summary:
GR-GFP U2OS cells were maintained in DMEM with Glutamax and high glucose, 1% v/v penicillin-streptomycin, and 0.5 mg/mL Geneticin. For cell culture, 10% […] fetal bovine serum (FBS) was used (Invitrogen #26140-079). For cell plating 10% dextran, charcoal-stripped FBS (Hyclone SH30068.03) was used. U2OS cells were trypsin treated, suspended in medium, and passed through a 40 um basket filter. The cells were seeded at 600 cells/5 uL/well into clear-bottom black sided 1536-well plates and incubated for approximately 20 hrs, 37degC, 5%, CO2 in a tissue culture incubator. Twenty-three nL of compound was delivered by pin tool and the plates were incubated as above for 2 hrs. The compounds were tested as a 7-point titration ranging from 46 uM to 0.6 nM. The cells were fixed using the Kalypsys Washer/Dispenser station. The fixing protocol involved aspiration of the cell media, addition of 6 uL/well of PBS, aspiration of PBS, addition of 5uL/well of 100% methanol, aspiration of methanol, and addition of 3 uL/well PBS with 1.5 uM propidium iodide (PI). The plates were read by the Acumen Explorer using a 1 x 8 um scan of the whole well area. PI fluorescence triggered the collection of PI and GFP signals. A nuclei population was defined by a 10 to 100 um width and depth filter that eliminated small and large fluorescent particles. Two subpopulations of nuclei were then defined by peak intensity of GFP fluorescence to obtain translocated and untranslocated objects. The number of translocated objects was used for data normalization.
Keywords: NIH Roadmap, MLSCN, MLI, MLSMR, sOGT, qHTS, NCGC
Potency means the concentration at half of the fitted maximal effect.

Glucocorticoid receptor (Homo sapiens), sequence (P04150 whole entry, looked up): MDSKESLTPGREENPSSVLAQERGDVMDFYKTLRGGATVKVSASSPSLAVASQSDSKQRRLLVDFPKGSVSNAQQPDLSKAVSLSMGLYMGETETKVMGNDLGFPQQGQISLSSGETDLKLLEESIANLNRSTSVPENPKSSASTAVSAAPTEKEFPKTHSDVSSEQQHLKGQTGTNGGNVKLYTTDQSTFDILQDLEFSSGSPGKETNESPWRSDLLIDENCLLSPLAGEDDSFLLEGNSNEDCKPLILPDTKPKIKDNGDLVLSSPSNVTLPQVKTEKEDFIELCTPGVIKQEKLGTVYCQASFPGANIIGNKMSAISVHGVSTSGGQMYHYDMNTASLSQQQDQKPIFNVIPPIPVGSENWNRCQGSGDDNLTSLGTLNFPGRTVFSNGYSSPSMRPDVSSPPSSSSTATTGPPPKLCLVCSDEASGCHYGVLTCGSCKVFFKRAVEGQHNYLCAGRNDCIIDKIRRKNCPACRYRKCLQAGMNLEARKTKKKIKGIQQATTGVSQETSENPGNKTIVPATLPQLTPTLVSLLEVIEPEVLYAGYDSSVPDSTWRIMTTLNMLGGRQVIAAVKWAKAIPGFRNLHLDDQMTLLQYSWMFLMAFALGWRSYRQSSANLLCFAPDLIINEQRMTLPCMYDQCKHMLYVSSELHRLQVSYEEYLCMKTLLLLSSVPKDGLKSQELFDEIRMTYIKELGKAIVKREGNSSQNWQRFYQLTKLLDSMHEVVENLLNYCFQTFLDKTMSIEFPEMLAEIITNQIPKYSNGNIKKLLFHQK

| SMILES | Potency |
| --- | --- |
| CCNc1ncc2nc(CCc3ccccc3)c(=O)n(CCC#N)c2n1 | > 9.22 µM (inactive) |
| c1ccc(Nc2nc(-c3cccnc3)nc3ccccc23)cc1 | > 46 µM (inactive) |
| COc1ncc2nc(-c3ccccc3)c(=O)n(CCc3ccccc3)c2n1 | > 9.22 µM (inactive) |
| COc1ccc(-c2oc3ccc(C)cc3c(=O)c2O)cc1OC | > 46 µM (inactive) |
| COCCn1c(=O)c(-c2ccc(F)cc2)nc2cnc(Nc3cccc(OC)c3)nc21 | > 9.22 µM (inactive) |
| COc1ccc2[nH]cc(CCNc3ncncc3-c3ccoc3)c2c1 | > 46 µM (inactive) |
| CCNc1ncc2nc(CCc3ccccc3)c(=O)n(C3CC3)c2n1 | > 9.22 µM (inactive) |
| CN(C)c1ncc2nc(CCc3ccccc3)c(=O)n(Cc3cccs3)c2n1 | > 9.22 µM (inactive) |
| COCCn1c(=O)c(-c2cccc(C#N)c2)nc2cnc(OCc3ccccc3)nc21 | > 9.22 µM (inactive) |
| COc1ccccc1CNc1nc(-c2cccc(NS(C)(=O)=O)c2)nc2ccccc12 | > 46 µM (inactive) |
| CC(C)=CCC1=C(OCC(=O)O)C(=O)c2ccccc2C1=O | > 46 µM (inactive) |
| CN(Cc1ccco1)c1cc(-c2ccc3c(c2)OCO3)ncn1 | > 46 µM (inactive) |
| N=C(N)c1ccc(N=Nc2c(O)ccc3c2[nH]c2ccccc23)cc1 | > 46 µM (inactive) |
| CN1CCN(c2ncc3nc(CCc4ccccc4)c(=O)n(Cc4cccs4)c3n2)CC1 | > 9.22 µM (inactive) |
| O=c1cnc2cnc(OCc3ccccc3)nc2n1CCc1ccccc1 | > 9.22 µM (inactive) |
| COc1cccc(-c2nc(NCc3cccnc3)c3ccccc3n2)c1 | > 46 µM (inactive) |
| CN(C)c1nc(-c2cccc(C#N)c2)nc2ccccc12 | > 46 µM (inactive) |
| COc1c2ccoc2cc2oc(=O)ccc12 | > 46 µM (inactive) |
| CN(C)C(=O)c1ccc(-c2nc(Nc3ccccc3)c3ccccc3n2)cc1 | > 46 µM (inactive) |
| COc1cccc(-c2nc(NC3CC3)c3ccccc3n2)c1 | > 46 µM (inactive) |

| SMILES | Potency |
| --- | --- |
| COc1ccccc1CNc1ncncc1-c1ccccc1Cl | > 46 µM (inactive) |
| COc1cccc(-c2ccc3ncnc(N4CCNCC4)c3c2)c1 | > 46 µM (inactive) |
| COc1cccc(Cn2c(=O)c(CCc3ccccc3)nc3cnc(N4CCN(C)CC4)nc32)c1 | > 9.22 µM (inactive) |
| CN(C)c1ccc(-c2nccc(NCc3cccs3)n2)cc1 | > 46 µM (inactive) |
| O=c1cc(-c2ccc(O)c(O)c2)oc2cc(O[C@@H]3O[C@@H](CO)[C@@H](O)[C@@H](O)[C@H]3O)cc(O)c12 | > 46 µM (inactive) |
| O=C1c2ccccc2C(=O)C1c1ccc2ccccc2n1 | > 20.6 µM (inactive) |
| O=C(/C=N/O)NCCCN1CCOCC1 | > 20.6 µM (inactive) |
| COCCn1c(=O)c(-c2ccccc2)nc2cnc(Oc3cccc(Cl)c3)nc21 | > 9.22 µM (inactive) |
| Cc1ccccc1-c1ccc2ncnc(N3CCOCC3)c2c1 | > 46 µM (inactive) |
| COc1ccccc1CNc1ncncc1-c1ccccc1C(F)(F)F | > 46 µM (inactive) |
| COc1ccccc1CNc1ncnc2ccc(-c3ccc(C(=O)N(C)C)cc3)cc12 | > 46 µM (inactive) |
| COc1ccc2[nH]cc(CCNc3cc(-c4cccc(C#N)c4)ncn3)c2c1 | > 46 µM (inactive) |
| COc1ccccc1CNc1nc(-c2ccc(C(=O)N(C)C)cc2)nc2ccccc12 | > 46 µM (inactive) |
| CN1CC=C2C(C#N)=C(N)C(C#N)(C#N)[C@H](c3cccc(Cl)c3)C2C1 (stereo not given in full) | > 20.6 µM (inactive) |
| O=c1cc(-c2cccc(O)c2)oc2c(O)c(O)ccc12 | > 46 µM (inactive) |
| Cc1ccccc1-c1nc(Nc2ccncc2)c2ccccc2n1 | > 46 µM (inactive) |
| CC(=O)NCCNc1nc(-c2cccc(C#N)c2)nc2ccccc12 | > 46 µM (inactive) |
| CN1CCN(c2ncc3nc(CCc4ccccc4)c(=O)n(CCc4ccccc4)c3n2)CC1 | > 9.22 µM (inactive) |
| COc1cccc(-c2cncnc2NCCN2CCOCC2)c1 | > 46 µM (inactive) |
| COc1cccc(Cn2c(=O)cnc3cnc(N(C)C)nc32)c1 | > 9.22 µM (inactive) |
